According to PubChem BioAssay AID652010 (The Scripps Research Institute Molecular Screening Center, 2013):
The campaign covered roughly 370,000 compounds. About 4,100 (1.1%) were called active.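 Rule for the calls: active = inhibition above the mean over all tested compounds plus 3 SD (cut at about 3.6% in these data); inactive = the rest.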 The sample as a whole holds a higher share of actives than the screen did.

experiment: relief of DAX-1 repression of SF-1 activity – cell-based, luminescence, SF-1 (NR5A1), full-length DAX-1, primary screen (AID 652010); settings: HEK293T StAR-luciferase reporter, SF-1/DAX-1 repression relief; at 6.8 µM; active compounds read high;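 note: 0% = DAX-1 cells with DMSO and 100% = cells lacking DAX-1 with DMSO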

inhibition, active:
CCOc1ccc(-c2nnc(-c3ccco3)o2)cc1 6.66%
O=C(CSCc1ccccc1)N1CCc2ccccc21 3.64%
N/C(=N\OC(=O)CCC1CCCCC1)c1ccccn1 4.25%
O=c1c2c(nc3cc(-c4cccc(Cl)c4)[nH]n13)CCCC2 13.9%
O=C(Nc1ccc2ccccc2c1[N+](=O)[O-])c1ccccc1 5%
CCSc1nnc(NC(=O)c2ccc(C)cc2)s1 5.52%
O=C(NCC1(N2CCCCC2)CCCCC1)c1ccc(NS(=O)(=O)c2ccc(F)cc2)cc1 10.6%
C/C(=N\NC(=O)c1ccccc1F)c1ccccn1 6.14%
O=C(NC(=S)NC1CCCCC1)c1ccc(Cl)cc1 7.22%
CC(C)(C)c1ccc(/C=C/C(=O)Nc2ncccn2)cc1 3.9%

inhibition, inactive:
CC(=O)Nc1cccc(C(=O)OCN2C(=O)c3ccccc3C2=O)c1 1.3%
CCCNC(=O)C1CC(=O)N(c2ccc(OCC(=O)Nc3cccc(C)c3C)cc2)C1 (stereo unspecified) 0.23%
CCOC(=O)N1CCN(C(=O)c2ccc3nc4cc(Cl)ccc4c(=O)n3c2)CC1 -1.01%
Cc1ccc(C(=O)O/N=C(\N)c2ccccn2)cc1Cl 1.79%
COC(=O)[C@]12C[C@H](CC(=O)NCc3cccc4ccccc34)C(=O)N(CCc3ccc(OC)c(OC)c3)C1=C[C@H](C1CCCC1)O[C@@H]2C -1.59%
O=C(COC(=O)CNC(=O)c1ccccc1F)NCC(F)(F)F -0.62%
COc1ccc(C#CCNCc2ccc(OC)cc2OC)cc1 -1.39%
C=CCN1[C@H](CC(C)C)COc2cccc(N3CCCC3)c2S1(=O)=O -1.88%
CCCCOCCCNC(=O)C[C@H]1C[C@@]2(C(=O)OC)C(=C[C@H](C(C)(C)C)O[C@@H]2C)N(CCc2ccc(OC)c(OC)c2)C1=O -0.4%
COc1ccc(NCc2nnc(SCc3ccccc3)n2-c2ccc(OC)cc2)cc1 0.16%
O=C(c1cc(COc2ccc(F)cc2F)on1)N1CCOCC1 1.39%
O=C(c1ccccc1)c1ccc(-c2ccccc2C(=O)NC2CCCCN(Cc3ccc(Cl)cc3)C2=O)cc1 (stereo unspecified) -0.77%
Cc1ccc(C(=O)NN(CCC#N)C2=NS(=O)(=O)c3ccccc32)cc1 0.06%
O=C(NCCc1ccc(F)cc1)c1n[nH]c2ccccc12 1.23%
Cc1cc(NC(=O)CSC2=NS(=O)(=O)c3cc(Cl)ccc3N2)no1 -0.79%
Cc1ccc(NNC(=O)C2CCC2)cc1C 0.22%
COc1ccc(CN2C/C(=C/c3ccccc3)N3C(=O)C[C@@H](c4ccccc4)N=C23)c(OC)c1 -0.16%
Cc1cc(NC(=O)COn2nnc3ccccc32)no1 0.82%
N#Cc1ccc(OC[C@@H](O)CN2CCC(C(O)(c3ccccc3)c3ccccc3)CC2)c(F)c1 -0.27%
COC(=O)[C@]12C[C@H](CC(=O)NCc3ccccc3)C(=O)N(Cc3ccccc3)C1=C[C@H](COCc1ccccc1)O[C@@H]2C -0.43%
CCOC(=O)C1(Cc2ccccc2)CCN(Cc2cn(C(C)=O)c3ccccc23)CC1 -0.4%
CSc1ccc(CNC(=O)C2(C)CCCN2C)cc1 (stereo unspecified) -0.07%
COC(=O)C1CN(Cc2ccc(F)cc2)CCS(=O)(=O)N1Cc1ccc(Cl)cc1 (stereo unspecified) -1.11%
Cc1ccccc1NC(=O)COC(=O)c1ccc(Sc2ncn[nH]2)c([N+](=O)[O-])c1 2.48%
C=C(C)C#CC(Cc1ccccc1)NCC1CC1 (stereo unspecified) -0.89%
CCc1ccc(-c2nnn(Cc3nc4ccccc4s3)n2)cc1 -0.22%
COc1ccc(NC2=CC(=S)NC(C)(C)C2)cc1 -0.32%
CC(C)(CNC(=O)c1ccc(Cl)c(S(=O)(=O)N2CCc3ccccc3C2)c1)N1CCOCC1 -2.85%
CCOC(=O)c1oc2c(CN3CCN(CCO)CC3)c(O)c(CC)cc2c(=O)c1-c1nc2ccccc2s1 0%
O=C(C1CCCO1)N(c1ccc(F)cc1)C1C=CS(=O)(=O)C1 (stereo unspecified) -0.69%
COc1ccc(N(CC(=O)N2CCCCCC2)S(=O)(=O)c2ccccc2)cc1 -0.37%
O=C(NCc1ccccc1Cl)C1CCCN1S(=O)(=O)c1ccc(F)cc1 (stereo unspecified) -0.27%
CN(CCNC(=O)c1cc2c(-c3ccccc3F)nn(C)c2s1)C1CCCCC1 0.74%
CCOC(=O)c1c(S(=O)(=O)NCC(=O)Nc2ccc(C)cc2)c(C)n(C)c1C -0.57%
C=CCN1C(C(=O)OC)CN(Cc2cn(Cc3ccccc3)nn2)CCS1(=O)=O (stereo unspecified) -0.18%
C=CCN1C(=O)[C@@H](CC(=O)NCCCOCCCC)[C@]2(C(=O)OCC)CCCCC/C=C/12 0.1%
O=C(CCCCCN1C(=O)C2C3C=CC(C3)C2C1=O)Nc1ccccn1 (stereo unspecified) -0.18%
CCCCn1nc(C(=O)N2CCc3ccccc32)c2ccccc2c1=O -1%
O=C(Nc1cccc(Cl)c1)OC1CC2CC1[C@H]1CCCCN1[C@H]2Cc1ccccc1 (stereo partly specified) -0.06%
CC(c1nnc(SCC(=O)Nc2sccc2C#N)n1-c1ccc(Cl)cc1)N(C)C (stereo unspecified) 0.06%
CCCCOCCCNC(=O)C[C@H]1C[C@@]2(C(=O)OC)C(=C[C@H](COCc3ccccc3)O[C@@H]2C)N(Cc2cccc3ccccc23)C1=O -0.91%
CCC(=O)Nc1ccc2c(c1)C(=O)N(C)[C@@H]1CC[C@@H](CC(=O)NCCc3ccccc3)O[C@H]1CO2 0.25%
COC(=O)C1=C(C)N(Cc2ccccc2C(F)(F)F)C(=NCC2CC2)NC1c1cccc(Cl)c1 (stereo unspecified) 0.1%
CN1C(=O)C2CC(O)C(SC3CC4C(=O)N(C)C(=O)C4CC3O)CC2C1=O (stereo unspecified) 0.64%
O=C(Cn1cnc([N+](=O)[O-])n1)NCCc1ccccc1 -0.33%
Nn1c(SCC(=O)N2c3ccccc3Sc3ccccc32)nnc1-c1n[nH]c2c1CCC2 -0.89%
